# Sampled rows, rich in hits. Any-hit rate of the full collection: about 2.8%.
# N-glyco inh: blocks N-linked glycosylation in D54 reporter cells | reporter increase, % at 12.5 µM | D54 ERlucT glycosylation luciferase reporter, 24 h; percent of 100 nM tunicamycin response | 360,000 compounds, 0.23% hits;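 active = mean luciferase reporter signal, scaled so untreated is 0 and the glycosylation-blocking control 100, at or above a set limit in every replicate; inconclusive = mean reaches the limit but not every replicate does; inactive = mean below the limit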;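 note: luciferase carries N-glycosylation sites so blocking glycosylation raises the light; 0% = median of neutral control wells and 100% = median of 100 nM tunicamycin wells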
# NSD2 HMT inh: NSD2 (human) methyltransferase inhibition. O96028. NSD2 peptide methylation, AlphaScreen, 120 min. inhibition, % at 12.5 µM. 310,000 compounds, 0.54% hits. AID 743445; in the data active = inhibition above about 50%
# Target sequence (O96028 whole entry, looked up): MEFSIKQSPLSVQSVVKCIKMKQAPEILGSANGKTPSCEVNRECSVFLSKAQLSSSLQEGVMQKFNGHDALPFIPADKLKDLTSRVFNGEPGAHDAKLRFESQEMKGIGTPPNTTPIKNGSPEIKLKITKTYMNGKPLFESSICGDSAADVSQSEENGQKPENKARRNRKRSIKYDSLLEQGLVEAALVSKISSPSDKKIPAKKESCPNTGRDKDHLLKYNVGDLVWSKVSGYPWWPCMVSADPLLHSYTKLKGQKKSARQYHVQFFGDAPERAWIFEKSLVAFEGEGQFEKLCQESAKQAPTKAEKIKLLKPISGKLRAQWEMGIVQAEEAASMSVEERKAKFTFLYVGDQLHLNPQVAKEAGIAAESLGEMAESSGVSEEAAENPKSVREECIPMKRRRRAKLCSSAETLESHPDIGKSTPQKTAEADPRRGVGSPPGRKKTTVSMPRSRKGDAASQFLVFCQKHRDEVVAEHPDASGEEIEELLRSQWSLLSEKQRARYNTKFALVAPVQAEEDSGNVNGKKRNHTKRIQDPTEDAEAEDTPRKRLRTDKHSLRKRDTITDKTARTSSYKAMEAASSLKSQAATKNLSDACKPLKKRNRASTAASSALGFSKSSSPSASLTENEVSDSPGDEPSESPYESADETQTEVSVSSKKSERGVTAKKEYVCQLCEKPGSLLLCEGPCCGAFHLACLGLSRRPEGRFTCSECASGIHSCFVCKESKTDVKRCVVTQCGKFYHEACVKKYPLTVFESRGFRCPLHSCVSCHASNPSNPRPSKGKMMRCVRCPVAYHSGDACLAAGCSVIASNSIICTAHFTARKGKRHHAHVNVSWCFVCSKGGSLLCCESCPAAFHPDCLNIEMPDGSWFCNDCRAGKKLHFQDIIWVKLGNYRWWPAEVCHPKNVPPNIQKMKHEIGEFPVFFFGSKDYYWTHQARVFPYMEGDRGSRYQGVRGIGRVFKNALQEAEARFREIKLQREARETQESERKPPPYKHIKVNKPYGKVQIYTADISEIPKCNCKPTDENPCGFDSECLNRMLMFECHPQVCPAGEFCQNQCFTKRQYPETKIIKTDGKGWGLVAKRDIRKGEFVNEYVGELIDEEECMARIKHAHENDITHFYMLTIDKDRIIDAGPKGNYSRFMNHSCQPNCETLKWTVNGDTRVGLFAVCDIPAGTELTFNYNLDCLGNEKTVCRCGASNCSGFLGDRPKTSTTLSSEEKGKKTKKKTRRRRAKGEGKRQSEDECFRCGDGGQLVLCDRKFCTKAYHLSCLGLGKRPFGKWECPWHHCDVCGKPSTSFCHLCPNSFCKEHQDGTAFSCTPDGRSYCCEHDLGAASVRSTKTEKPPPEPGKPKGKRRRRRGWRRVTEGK
# Env fusion inh: blocks HIV Env-driven cell-cell fusion. HeLa-JRFL Env/CEM21 cell fusion, luciferase. inhibition, % at 12.3 µM. 360,000 compounds, 1.1% hits. AID 651610;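 active = mean replicate inhibition score of at least 50 and every replicate individually at or above 50; inconclusive = only one of the two criteria met; inactive = mean below 50 and not all replicates reaching 50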;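 note: 0% = plate neutral controls and 100% = maraviroc near 300 nM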
# PAX8 inh HTS: inhibitors of PAX8 transcriptional activity in RMG-I cells; AID 652154; 360,000 compounds, 1.2% hits; RMG-I TPO-luciferase reporter, SteadyGlo, 24 h; inhibition, % at 12.6 µM;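 active = mean replicate inhibition at least 60% with every replicate also reaching 60%; inconclusive = only one of the two criteria is met; inactive = mean below 60% and not all replicates reaching 60%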;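 note: luciferase light reporting Pax8 driven TPO promoter activity; plate controls were median of neutral control wells for no effect and mitoxantrone controls for full effect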
# EBV LMP1 NFkB: inhibitors of Epstein-Barr LMP1-induced NF-kappaB reporter; 350,000 compounds, 0.69% hits; inhibition, % at 12.5 µM; AID 504558; LMP1-induced NF-kappaB luciferase reporter cells, luminescence; in the data active = inhibition above about 41%; inconclusive = no clear call, values can overlap the other calls;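 note: 0% = neutral control wells and 100% = reference inhibitor control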
# Shn3 inh set2: inhibitors of Schnurri-3 3'UTR reporter in osteoblasts; 360,000 compounds, 0.52% hits; Clone20 osteoblast Shn3 3'UTR firefly luciferase, 24 h; inhibition, % at 12.5 µM;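 active = mean inhibition of at least 75% with every replicate also reaching 75%; inconclusive = mean inhibition at least 75% but some replicate below; inactive = mean inhibition below 75%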;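 note: 0% = median of neutral control wells and 100% = pilot-screen positive control compound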
# Starred values were filed as active, the others as inactive; u = inconclusive; x = no result shown; ! = a repeat was not active; [ ] = remark or other dose.
SMILES,N-glyco inh,NSD2 HMT inh,Env fusion inh,PAX8 inh HTS,EBV LMP1 NFkB,Shn3 inh set2
COc1ccc(-c2c(C)nn3c(C(F)(F)F)cc(C)nc23)cc1,1,0,87*,-12,1,7
C[C@H]1CN([C@@H](C)CO)S(=O)(=O)c2ccc(C#Cc3cccc(F)c3)cc2O[C@H]1CN(C)CC1CC1,x,x,19[16.7 µM],65*,x,x
C[C@H](O)C#Cc1ccc([C@H]2[C@H](CO)N3CCCCN(C(=O)Nc4ccccc4)C[C@@H]23)cc1,x,x,x,19,x,x
CC(C)NC(=O)N[C@@H]1CC[C@@H](CC(=O)NC2Cc3ccccc3C2)O[C@@H]1CO,x,x,3[16.7 µM],-11,x,x
CO[C@H]1CN(C)C(=O)c2ccc(NS(=O)(=O)c3cccc(C)c3)cc2OC[C@H](C)NC[C@@H]1C,x,x,-10[16.7 µM],x,x,x
C[C@@H]1CN([C@H](C)CO)C(=O)CCCn2nncc2CO[C@@H]1CN(C)Cc1ccc(-c2ccccc2)cc1,x,x,18[16.7 µM],x,x,x
CCOC(=O)N1CCC(N2C(=O)c3ccccc3C2Nc2cc(OC)c(OC)c(OC)c2)CC1 (stereo not given),2,x,x,x,7,8
C[C@H](CO)N1C[C@H](C)[C@@H](CN(C)C)Oc2cc(/C=C/c3ccccc3)ccc2S1(=O)=O,x,x,2[16.7 µM],x,x,x
Cc1ccc(C)c(NS(=O)(=O)c2cc(C(=O)Nc3ccccc3-c3ccccc3)ccc2C)c1,-8,0,71*,x,-9,26
Cc1ccc(S(=O)(=O)N[C@H]2CC[C@@H](CC(=O)N3CCN(c4ccccc4)CC3)O[C@@H]2CO)cc1,x,x,7[16.7 µM],5,x,x
O=c1cc(O)c2ccc(O)cc2o1,-4,x,x,x,-2,10
COC(=O)c1cc2c(c3c4cc(OC)ccc4n(S(=O)(=O)c4ccccc4)c13)C(=O)N(C)C2,x,x,65*,24,x,x
COc1ccccc1C(c1c(N)n(C)c(=O)n(C)c1=O)C(C)[N+](=O)[O-] (stereo not given),3,-2,3,1,x,4
COc1ccc(-c2csc3ncnc(NCCN4CCOCC4)c23)cc1,-12,2,x,x,46*,22
CC=Cc1ccc2n(c1=O)C[C@@H]1[C@@H](CO)[C@H](C(=O)NCCC)N(Cc3cccc(F)c3)[C@H]21 (mixture of isomers),x,x,x,-8,x,x
O=C1CCc2cc(OCCCCc3nnnn3C3CCCCC3)ccc2N1,1,x,x,15,73*,31
CN(C)CCCN(C(=O)CCc1ccccc1)c1nc2c(F)cccc2s1,1,6,x,x,10,5
COc1ccc(NC(=O)COC(=O)c2ccc3ccccc3n2)cc1,2,0,-13,10,-4,-10
COc1ccc(S(=O)(=O)N(C)C[C@@H]2Oc3ccc(N(C)C)cc3C(=O)N([C@@H](C)CO)C[C@@H]2C)cc1,x,x,47[16.7 µM],4,x,x
O=C(/C(=N/N=C/c1ccc(O)c(O)c1O)c1ccccc1)c1ccccc1,2,41,-20,5,-17,78
O=C(C[C@H]1C[C@@H]2c3cc(NC(=O)NC4CCCC4)ccc3O[C@@H]2[C@H](CO)O1)NC1CCCCC1,x,x,5[16.7 µM],-11,x,x
CCCNC(=O)C[C@H]1C[C@H]2c3cc(NC(=O)Nc4ccccc4F)ccc3O[C@H]2[C@@H](CO)O1,x,x,27[16.7 µM],-25,x,x
CNC(=O)C[C@H]1CC[C@H]2[C@H](COc3ccc(NC(=O)c4ccc5c(c4)OCO5)cc3C(=O)N2C)O1,x,x,23[16.7 µM],-12,x,x
C[C@H]1CN([C@@H](C)CO)C(=O)Cc2cc(NC(=O)CCCCCC(=O)Nc3ccccc3N)ccc2O[C@@H]1CN(C)Cc1ccc(Oc2ccccc2)cc1,x,x,21[16.7 µM],-26,x,x
O=C(C1CCC(CNS(=O)(=O)c2cccs2)CC1)N1CCN(c2ccc(Cl)cc2)CC1 (stereo not given),-9,-4,18,68*,33,88*
SMILES,N-glyco inh,NSD2 HMT inh,Env fusion inh,PAX8 inh HTS,EBV LMP1 NFkB,Shn3 inh set2
c1ccc2c(c1)CCN(c1nc3cc4c(cc3s1)OCCO4)C2,-18,x,-64,82*,25,34
CC(C)[C@@H]1CC[C@@H](C)C[C@H]1OC(=O)C[n+]1cc(-c2ccc(Cl)cc2)n2c1CCCCC2,5,x,83*,113*,30,79
O=C1C(=O)c2ccccc2C([O-])=C1[n+]1ccccc1,7,45,-20,10,-19,12
Cc1cc(C)nc(/N=C(\N)Nc2ccc(OCc3ccccc3)cc2)n1,48*,12,13,54,-5,73
CC(C)(C)c1ccc(/C=N/Nc2ccc(C(=O)O)cc2)cc1,-15,5,46,53,32,50
Cc1ccc(S(=O)(=O)Nc2ccc3c(c2)C(=O)N([C@H](C)CO)C[C@H](C)[C@H](CN(C)C(=O)c2ccccc2)OCCCC[C@H](C)O3)cc1,x,x,-30[16.7 µM],96*,x,x
CCOC(=O)c1c(-c2ccccc2)csc1NC(=O)CSc1nnnn1C,-7,6,u,x,2,37
C/C(=N\Nc1nc2ccccc2s1)c1ccc(Br)s1,10,x,-1,27,-13,29
O=C(NCc1nc2ccccc2[nH]1)C1=C[C@@H](c2ccc(Br)cc2)C[C@@H](OCc2ccc(CO)cc2)O1,-1,x,-11,85*!,3,3
O=C(NCc1cccs1)c1nc2c(nnn2Cc2ccccc2Cl)c(=O)[nH]1,-17,x,111*,x,76*,7
O=C(COc1ccc2ccccc2c1)NCCNC(=O)COc1ccc2ccccc2c1,-1,-1,x,x,54*,8
COc1ccc(CN(C)C[C@@H]2OCCCC[C@H](C)Oc3ccc(NC(=O)Nc4ccc(C(F)(F)F)cc4)cc3C(=O)N([C@@H](C)CO)C[C@@H]2C)cc1,x,x,76*[16.7 µM],-26,x,x
C[C@@H]1CN([C@@H](C)CO)C(=O)c2cccc(NC(=O)Nc3ccc4c(c3)OCO4)c2O[C@@H]1CN(C)Cc1ccc(C(F)(F)F)cc1,x,x,-60[16.7 µM],17,x,x
Cc1ccc(S(=O)(=O)Nc2ccc3c(c2)C(=O)N([C@H](C)CO)C[C@H](C)[C@@H](CN(C)S(=O)(=O)c2ccc(C)cc2)OCCCC[C@H](C)O3)cc1,x,x,-84[16.7 µM],83*,x,x
COc1ccc2c(c1)-c1c(ssc1=S)C(C)(C)N2C(=O)CSC1=NCCS1,-6,x,10,-31,7,8
CCCN1[C@@H]2Cn3c(ccc(C4=CCCC4)c3=O)[C@H]1[C@@H](C(=O)N(C)C)[C@@H]2CO,x,x,x,-17,x,x
CCOc1cc(S(=O)(=O)NCCc2ccc(OC)c(OC)c2)c(OCC)cc1-n1cnnn1,1,41,-10,x,-10,-51
O=C(N/N=C/c1c(O)ccc2ccccc12)C(=O)N1CCCC1,-3,4,53,16,24,82*
COc1ccc(S(=O)(=O)N2CCCCN3[C@H](CO)[C@@H](c4ccc(C#CC(C)C)cc4)[C@@H]3C2)cc1,x,x,x,-23,x,x
CCCCCCC1CCC(C(=O)NC(CCSC)C(=O)NC(C(=O)OC)C(C)C)CC1 (stereo not given),1,-1,57*,x,5,34

# Screening data deposited in PubChem by Broad Institute.
